# The panel holds about 83,000 compounds, 20% with a hit somewhere; the sample as a whole holds those more often.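 Compound tested at a single concentration for 48 hours in 96-well plates; a percent growth value below 10 was scored as active.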 A number with no mark means an inactive call. The source made the active and inactive calls.
# Assays:
# Assay in all cases: NCI-60 one-dose screen, 48 h (100 = growth as untreated, 0 = no growth, -100 = all killed)
# Conditions in all cases: 10 µM unless noted
# SN12C renal = tested on: SN12C renal
# UO-31 renal = tested on: UO-31 renal
# TK-10 renal = tested on: TK-10 renal
# CAKI-1 renal = tested on: CAKI-1 renal
# A498 renal = tested on: A498 renal
# CCRF-CEM leukemia = tested on: CCRF-CEM leukemia
# MOLT-4 leukemia = tested on: MOLT-4 leukemia
# SR leukemia = tested on: SR leukemia
# ACHN renal = tested on: ACHN renal
SMILES,growth (SN12C renal),growth (UO-31 renal),growth (TK-10 renal),growth (CAKI-1 renal),growth (A498 renal),growth (CCRF-CEM leukemia),growth (MOLT-4 leukemia),growth (SR leukemia),growth (ACHN renal)
COc1cc(NC(=O)CCSc2nc3ccccc3c(=O)n2CCc2ccccn2)cc(OC)c1OC,92.8%,85%,111%,89%,74.7%,83.2%,87.6%,–,–
COc1ccc(-c2cc(=O)c3c(OC)c4ccoc4c(/C=C/C=O)c3o2)cc1,13%,44.1%,68.7%,95.1%,78.8%,0.782% (active),-8.67% (active),-8.77% (active),–
COc1cc(-c2c3c(cn2S(=O)(=O)c2ccccc2)-c2nc(N)sc2CC3)cc(OC)c1OC,54.1%,30.5%,53.4%,–,21.1%,7.05% (active),23.5%,9.55% (active),49.9%
O=NN(Cc1cccnc1)C(=O)NC1CCCCC1,98.9%,90%,114%,93.9%,–,102%,–,99.7%,96.5%
CCOC(=O)c1cc2c(n1Cc1cc(OC)cc(OC)c1)-c1oncc1CCC2,38.3%,18.5%,56.6%,–,-14.5% (active),–,18%,9.52% (active),37.6%
Cc1ccc(C(=O)c2oc3ccc4c(C)cc(=O)oc4c3c2C)cc1,30.5%,9.48% (active),27.2%,–,32.3%,17.1%,–,12.7%,–
COc1ccc(/C=C2\SC(=Nc3ccccc3)NC2=O)cc1,-39.9% (active),-98.3% (active),-92.3% (active),–,-92.5% (active),-53.6% (active),-59% (active),-33% (active),-70.9% (active)
CN(C)c1ccc(N=Cc2ccc(N3CCOCC3)cc2)cc1,79%,71.4%,116%,–,91.7%,–,65.2%,75.6%,88.8%
COc1ccc(C(O)(CCC(C)C)C(CN2CCOCC2)c2ccc(Cl)cc2)cc1 (centres undefined),70.6%,62.8%,86%,–,110%,34.2%,34.2%,10.7%,57.4%
CCOc1ccc2c(c1)CN(Cc1ccc(Cl)cc1)CO2,67.7%,40.5%,20.1%,–,39.5%,78.1%,83.2%,41.5%,33.2%
COc1cc(OC)cc(N2C(=O)N(Cc3ccc(C(C)(C)C)cc3)c3ccccc3S2(=O)=O)c1,86.1%,54%,97.8%,–,98.6%,84.7%,93.3%,41.8%,–
CCCCCCc1cc2cc(-c3nc4ccccc4[nH]3)c(=Nc3ccccc3C)oc2cc1O,45.8%,20.3%,46.8%,–,79.7%,25.3%,21%,-14.5% (active),51%
COc1cc(C(=O)Nc2ccc(-c3nc4ccccc4[nH]3)cc2)cc(OC)c1OC,45.4%,49.5%,60.1%,55.9%,–,36.5%,41.3%,10.1%,–
CCOC(=O)C1=C(C)N=c2s/c(=C\c3ccccc3O)c(=O)n2C1c1ccc(OC)c2ccccc12 (centres undefined),47.3%,-18.3% (active),10.8%,–,17.6%,–,-9.58% (active),-18.4% (active),33.5%
COC(=O)C1(C)COP(=O)(Nc2ccc(OC)cc2)OC1 (centres undefined),102%,82.7%,108%,99.2%,–,102%,99.2%,93.2%,104%
O=Nc1c(O)ccc2ccccc12.O=Nc1c(O)ccc2ccccc12.O=Nc1c([O-])ccc2ccccc12.[Fe+3],99.6%,60.2%,127%,106%,–,107%,110%,105%,102%
O=C(O)CCC(=O)c1ccc(C2CCCCCC2)cc1,99.5%,80.4%,99.1%,97.4%,–,101%,–,93.8%,–

SMILES,growth (SN12C renal),growth (UO-31 renal),growth (TK-10 renal),growth (CAKI-1 renal),growth (A498 renal),growth (CCRF-CEM leukemia),growth (MOLT-4 leukemia),growth (SR leukemia),growth (ACHN renal)
COc1ccc(-c2nsc3c2NC(=O)CC3c2ccsc2)cc1 (centres undefined),41.9%,45%,53.2%,–,0.156% (active),-7.06% (active),17.5%,19.2%,41.9%
CCOc1cccc(/C=N/NC(=O)C(=O)Nc2cccc(C(F)(F)F)c2)c1O,30.6%,9.54% (active),46.1%,9.87% (active),–,14.1%,19.1%,15.9%,16.6%
O=C(NC(=S)Nc1cccc(NC(=S)NC(=O)c2ccccc2)c1)c1ccccc1,61.9%,84.6%,75.8%,–,104%,–,103%,79.8%,60.6%
Cc1ccc(F)cc1NC(=O)c1cc(Cl)ccc1Nc1ccccc1,32.1%,23.7%,63%,48.2%,89.1%,45.8%,29%,44.2%,–
c1ccc(CNc2nc(Nc3ccccc3)nc3ccccc23)cc1,71.3%,80.7%,19.3%,40.4%,37.4%,69.5%,80.3%,20%,–
O=C(NCCCN1CCC(N2CCCCC2)CC1)C1=Cc2cc(Br)ccc2OC1,57.7%,21.8%,60%,54.5%,–,27.4%,–,11.4%,37.7%
O=C1c2ccc3c4c(ccc(c24)C(=O)N1CCCCO)C(=O)N(CCCCO)C3=O,72%,24.4%,22.5%,35.4%,56.2%,6.38% (active),22.5%,5.37% (active),–
CC(=O)SC1CC(=O)C=C2CCC3C4CCC(=O)OC4(C)CCC3C21C (centres undefined),–,87%,93.8%,–,101%,101%,105%,111%,–
CN1CCN(c2nc(Nc3ccc(O)cc3)nc3ccccc23)CC1,63.8%,57.3%,71.9%,–,85.2%,93.4%,98.4%,87%,49.5%
COc1ccc(-n2c(C(O)c3ccccc3)n[nH]c2=S)cc1 (centres undefined),88.2%,79.6%,101%,–,103%,98.4%,83.4%,–,95.5%
COC(=O)[C@H]1CCCN1C(=O)[C@H]1CCCN1C(=O)[C@H](Cc1c[nH]c2ccccc12)NC(=S)Nc1cc(C(F)(F)F)cc(C(F)(F)F)c1,51%,45.5%,80.9%,38.6%,–,–,29.4%,4.48% (active),49%
O=C(Nc1ccccc1O)c1ccc(Oc2cccc(C(=O)Nc3ccccc3O)c2)cc1,15.4%,5.32% (active),28.3%,–,20.5%,-6.44% (active),-28.5% (active),-28.6% (active),15.8%
CC(=O)Nc1nc2c(s1)CCc1c-2cn(S(=O)(=O)c2ccccc2)c1-c1ccccc1,76.8%,41.2%,85.9%,56.9%,–,43.1%,–,28.1%,69.1%
O=C(Nc1nc2c(s1)CCc1c-2c(Br)n(Cc2ccccc2)c1Br)c1ccccc1,87.7%,57.6%,54.9%,67.4%,75%,77%,83.1%,70.3%,–
CCCCCCc1cc2cc(-c3csc(/C=C/c4ccccc4)n3)c(=O)oc2cc1O,34.9%,13.5%,49%,32.8%,-25.3% (active),2.21% (active),4.75% (active),-7.16% (active),–
O=C(CSc1ccc2nnc(-c3cccc(F)c3)n2n1)Nc1ccc2c(c1)OCO2,80.5%,70.4%,112%,84.1%,104%,32.5%,62.1%,56.3%,–
CSc1nc2c(c(=O)[nH]1)N=C1c3ccccc3C(=O)C1C(c1ccccc1)N2 (centres undefined),68.7%,70%,67.8%,–,45.3%,29%,20%,-35.6% (active),48.7%
